Experimental data as given in PubChem BioAssay (NCATS).
Where “and” joins values, the source holds several entries; their conditions need not be identical. Identical values can stand only once. Records with an inconclusive call do not appear. Calls of active or inactive are those of the source. Calls come from the whole dose curve; as a rule, active = well fitted inhibition curve with a large enough effect; inconclusive = small, poorly fitted or top-dose-only effect; inactive = flat fitted curve, though single readings scatter.

Tests used:
[1] = tested on: HaCat; assay: Cytotoxic Profiling of Annotated Libraries Using Quantitative High-Throughput Screening (AID 1296008); conditions: Five cell lines viability, CellTiter-Glo ATP luminescence, 48-72 h; max response: active compounds read low
Outline: (§1)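 Compounds were pin-transferred onto cells and incubated 48 or 72 hr at 37 degree Celsius, 95% humidity. CellTiter-Glo was added, plates sat 10 min at room temperature, then ATP-coupled luminescence was imaged as the viability read-out.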

[2] = tested on: KB-3-1; assay: as above; conditions: Five cell lines viability, CellTiter-Glo ATP luminescence, 48-72 h; max response: active compounds read low
Outline: as §1

[3] = tested on: NIH3T3; assay: as above; conditions: Five cell lines viability, CellTiter-Glo ATP luminescence, 48-72 h; max response: active compounds read low
Outline: as §1

[4] = tested on: MCC-13; assay: qHTS assay to identify novel small-molecules to repurpose for Merkel cell carcinoma treatment (AID 1296009); conditions: MCC and control cell lines, CellTiter-Glo viability, 72 h; series mostly up to 46 µM
Outline: (§2)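 qHTS format: cells treated with library compounds in DMSO across 8 (NPC) or 11 (MIPE) concentrations. Readout after 72 hr at 37 degree celsius was CellTiter-Glo luminescence.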

[5] = tested on: MCC-26; assay: as above; conditions: MCC and control cell lines, CellTiter-Glo viability, 72 h; series mostly up to 46 µM
Outline: as §2

[6] = tested on: MKL-1; assay: as above; conditions: MCC and control cell lines, CellTiter-Glo viability, 72 h; series mostly up to 46 µM
Outline: as §2

[7] = tested on: MKL-2; assay: as above; conditions: MCC and control cell lines, CellTiter-Glo viability, 72 h; series mostly up to 46 µM
Outline: as §2

[8] = tested on: HACAT; assay: as above; conditions: MCC and control cell lines, CellTiter-Glo viability, 72 h; at 44.8 µM (top of the series) unless noted
Outline: as §2

[9] = tested on: HEK293T; assay: as above; conditions: MCC and control cell lines, CellTiter-Glo viability, 72 h; at 44.8 µM (top of the series)
Outline: as §2

[10] = tested on: CRL-7250; assay: as above; conditions: MCC and control cell lines, CellTiter-Glo viability, 72 h; at 44.8 µM (top of the series) unless noted
Outline: as §2
% is set by controls: 0 for no effect and ±100 for the full control effect; potency is the fitted concentration of half-maximal effect.
Note: nearly all actives have a fitted effect of over 60% in size.

O=C(N[C@@H]1N=C(c2ccccc2F)c2cccc3c2N(CC3)C1=O)c1cc2ccccc2[nH]1
active: Potency [3] 4.32 µM
inactive: max response [1] -2.29% | max response [2] -13.9% | Potency [4] | Potency [5] | Potency [6] | Potency [7]

O=C(O)Cc1ccccc1
inactive: outcome [1] | max response [2] -2.72% | outcome [3] | outcome [8] | Potency [4] | Potency [5] | Potency [6] | Potency [7]

CCCCC1C(=O)NC(=O)N(C2CCCCC2)C1=O (stereo not drawn)
inactive: outcome [1] | max response [2] 2.39% | max response [3] -9.24% | outcome [8] | Potency [4] | Potency [5] | Potency [6] | Potency [7]

CC[C@H]1C[C@@H]2C[C@H]3c4[nH]c5ccc(OC)cc5c4CCN(C2)[C@@H]13
inactive: max response [1] -4.77% | max response [2] -8.79% | max response [3] -11.9% | Potency [4] | Potency [5]

CC(C)NCC(O)c1ccc(N)c(C#N)c1 (stereo not drawn)
inactive: max response [1] -0.104% | max response [2] -10.3% | max response [3] 2.77% | outcome [9] | Potency [4] | Potency [5] | Potency [6] | Potency [7]

COc1cc(C[C@@H](C)N)c(OC)cc1Br
inactive: max response [1] -1.26% | max response [2] -0.0524% | max response [3] -1.11% | Potency [4] | Potency [5] | Potency [6] | Potency [7]

CCOC(=O)NC(C)(C)Cc1ccc(Cl)cc1
inactive: max response [1] 1.84% | max response [2] 2.37% | max response [3] -3.93% | outcome [9] | Potency [4] | Potency [5] | Potency [6] | Potency [7]

C[C@]12CC[C@H]3[C@@H](CC=C4C[C@@H](O)CC[C@@]43C)[C@@H]1CC[C@@H]2O
inactive: outcome [1] | max response [2] -11.4% | max response [3] 4.53% | outcome [8] | Potency [4] | Potency [5] | Potency [6] | Potency [7]

OC(c1ccccc1)(c1ccccc1)C1CCNCC1
inactive: max response [1] -12.8% | max response [2] -11.7% | max response [3] -1.52% | Potency [4] | Potency [5] | Potency [6] | Potency [7]

CN(C)CCc1c[nH]c2ccccc12
inactive: max response [1] 4.72% | max response [2] -5.51% | max response [3] 2.6% | Potency [4] | Potency [5] | Potency [6] | Potency [7]

COc1cc(CC(C)N)c(OC)cc1Br (stereo not drawn)
inactive: max response [1] -6.81% | max response [2] -7.67% and -13.5%
active: Potency [7] 3.18 µM

CNC(C)Cc1ccccc1OC (stereo not drawn)
inactive: max response [1] -16.5% | max response [2] 2.15% | max response [3] -6.74% | Potency [4] | Potency [5] | Potency [6] | Potency [7]

O=C1CN2CCOC2(c2ccccc2Cl)c2cc(Cl)ccc2N1 (stereo not drawn)
inactive: max response [1] -2.33% | outcome [3] | outcome [10] | Potency [4] | Potency [5] | Potency [6] | Potency [7]

Cc1c(Cl)c(=O)oc2cc(OP(=O)(OCCCl)OCCCl)ccc12
inactive: max response [1] 1.96% | max response [2] -0.0609% | max response [3] -22.4% | Potency [4] | Potency [5] | Potency [6] | Potency [7]

Cc1cccc(Cc2cnc[nH]2)c1C
inactive: max response [1] -10% | max response [2] -11.3% | max response [3] -2.68% | Potency [4] | Potency [5] | Potency [6] | Potency [7]

CNC(C)Cc1ccc2c(c1)OCO2 (stereo not drawn)
inactive: max response [1] -2.61% | max response [2] -21.8% | max response [3] 0.465% | Potency [4] | Potency [7]

Cc1nc2ccccc2c(=O)n1-c1ccccc1Cl
inactive: max response [1] -9.75% | max response [2] -1.49% | Potency [4] | Potency [5] | Potency [6] | Potency [7]

C[C@H](CN1CCOCC1)C(C(=O)N1CCCC1)(c1ccccc1)c1ccccc1
inactive: max response [1] -13.3% | max response [2] 1.9% | max response [3] -7.32% | Potency [4] | Potency [5] | Potency [6] | Potency [7]

CCc1ccc(C2CCNCC2)cc1
inactive: outcome [1] | max response [3] 1.66% | outcome [10] | outcome [8] | Potency [4] | Potency [5] | Potency [6] | Potency [7]

C#C[C@]1(O)C=C[C@H]2[C@@H]3CCC4=CC(=O)CC[C@@H]4[C@H]3CC[C@@]21CC
inactive: outcome [1] | max response [2] -9.68% | outcome [8] | Potency [4] | Potency [5] | Potency [6] | Potency [7]

O=C(O)CCCCCCNC1c2ccccc2CCc2ccccc21
inactive: max response [1] 0.465% | max response [2] 7.47% | max response [3] 1.62% | Potency [4] | Potency [5] | Potency [6] | Potency [7]

C[C@]12C=CC(=O)C=C1CC[C@@H]1[C@@H]2CC[C@@]2(C)[C@H]1CC[C@]2(C)O
inactive: max response [1] -43.5% | max response [2] -13.2% | max response [3] -13.6% | Potency [4] | Potency [5] | Potency [6] | Potency [7]

CC(CC(C#N)(c1ccccc1)c1ccccc1)N(C)C (stereo not drawn)
inactive: max response [1] -5.96% | max response [2] -8.06% | max response [3] -12.2% | Potency [5] | Potency [6]

CC(Cc1ccccc1)NCCCCl (stereo not drawn)
inactive: outcome [1] | max response [3] 3.33% | outcome [10] | outcome [8] | Potency [4] | Potency [5] | Potency [6]

CN1[C@@H]2CC[C@H]1CC(OC(=O)c1cc(Cl)cc(Cl)c1)C2 (stereo partly drawn)
inactive: max response [1] 3.49% | max response [2] -13.9% | Potency [4] | Potency [5] | Potency [6] | Potency [7]

c1ccc2nc(N3CCNCC3)ccc2c1
inactive: max response [1] -23.1% | max response [2] -16.3% | max response [3] 0.319% | Potency [4] | Potency [5] | Potency [6] | Potency [7]

CC(C)=CCN1CC[C@@]2(C)c3cc(O)ccc3C[C@@H]1[C@@H]2C
inactive: max response [1] -13.3% | max response [2] -12.1% | max response [3] -2.79% | Potency [4] | Potency [5] | Potency [6] | Potency [7]

C[N+](C)(C)CCOC(=O)C(O)(c1ccccc1)c1ccccc1
inactive: max response [1] 1.68% | max response [2] -1.19% | max response [3] 2.06% | Potency [4] | Potency [5] | Potency [6] | Potency [7]

CN1C(=O)CN=C(c2ccccc2)c2cc(Cl)ccc21
inactive: max response [1] -27.5% | max response [2] -19.7% | Potency [5] | Potency [6] | Potency [7]

Oc1ccc2[nH]cc(CCCCN3CC=C(c4ccccc4)CC3)c2c1
active: Potency [6] 8.41 µM | Potency [7] 5.96 µM
inactive: outcome [1] | max response [2] 7.3% | outcome [8] | Potency [4] | Potency [5]

CC(Cc1ccc2c(c1)OCO2)NO (stereo not drawn)
inactive: max response [1] -1.01% | max response [2] -9.46% | max response [3] 3.02% | Potency [4] | Potency [5] | Potency [6] | Potency [7]

CCCOC(=O)Cc1ccc(OCC(=O)N(CC)CC)c(OC)c1
inactive: max response [1] -1.71% | max response [2] -8.87% | max response [3] -20.5% | Potency [4] | Potency [5] | Potency [6] | Potency [7]

COP(=O)(OC)OC=C(Cl)Cl
inactive: max response [1] -7.81% | outcome [3] | outcome [10] | Potency [4] | Potency [5] | Potency [6] | Potency [7]

COCC(=O)N(c1c(C)cccc1C)C(C)C(=O)OC (stereo not drawn)
inactive: max response [1] 3.69% | max response [2] -13.6% | outcome [3] | Potency [4] | Potency [5] | Potency [6] | Potency [7]

O=C(CBr)Nc1ccc(Cl)cc1C(=O)c1ccccc1F
inactive: max response [1] 3.69% | outcome [3] | outcome [10] | Potency [4] | Potency [5] | Potency [6] | Potency [7]

C=CC[C@]1(O)CC[C@H]2[C@@H]3CCC4=CC(=O)CCC4=C3C=C[C@@]21C
inactive: max response [1] 1.64% | max response [2] -5.35% | Potency [4] | Potency [5] | Potency [6]

COP(=S)(OC)Oc1ccc(Sc2ccc(OP(=S)(OC)OC)cc2)cc1
inactive: max response [1] -8.51% | max response [2] 1.06% | outcome [3] | Potency [4] | Potency [5] | Potency [6] | Potency [7]

N#Cc1nn(-c2c(Cl)cc(C(F)(F)F)cc2Cl)c(N)c1S(=O)C(F)(F)F (stereo not drawn)
inactive: max response [1] -11.3% | max response [2] -1.94% | Potency [4] | Potency [5]
active: Potency [7] 23.7 µM

CC(=O)OC1(c2ccccc2)CCN(CCc2ccccc2)CC1
inactive: max response [1] -10.1% | max response [2] -24% | max response [3] -21.5% | Potency [6]

CCC1(c2cccc(O)c2)CCCCN(C)C1 (stereo not drawn)
inactive: max response [1] -5.66% | max response [2] 24.1% | max response [3] 2.43% | Potency [4] | Potency [5] | Potency [6] | Potency [7]

Clc1ccc(C(OCCN2CCCCC2)c2ccccc2)cc1 (stereo not drawn)
inactive: max response [1] -5.7% | max response [2] -23.9% | Potency [4] | Potency [5] | Potency [6] | Potency [7]

C[C@@H]1C[C@@H]([C@H](O)CC2CC(=O)NC(=O)C2)C(=O)[C@@H](C)C1
active: Potency [1] 2.35 µM | Potency [2] 3.66 µM and 1.48 µM | Potency [3] 473 nM and 235 nM | Potency [4] 944 nM and 4.69 µM | Potency [6] 1.66 µM | Potency [7] 2.09 µM

CCCN(CCC)CCc1c[nH]c2ccccc12
inactive: max response [1] -5.54% | max response [2] -20.7% | max response [3] 3.34% | Potency [4] | Potency [5] | Potency [6] | Potency [7]

CCc1cc(OC)c(C[C@H](C)N)cc1OC
inactive: max response [1] 0.504% | max response [2] -8.43% | max response [3] -16.2% | Potency [4] | Potency [5] | Potency [6] | Potency [7]

O=c1[nH]c2cc(Cl)ccc2n1C1CCNCC1
inactive: outcome [1] | outcome [3] | outcome [10] | outcome [8] | Potency [4] | Potency [5] | Potency [6] | Potency [7]

CCOC(=O)c1ncn2c1CN(C)C(=O)c1c(I)cccc1-2
inactive: max response [1] -1.53% | max response [2] 1.54% | max response [3] -15.1% | Potency [4] | Potency [5] | Potency [6] | Potency [7]

CCN(Cc1ccc(Cl)nc1)/C(=C/[N+](=O)[O-])NC
inactive: outcome [1] | max response [3] 3.9% | outcome [8] | outcome [9] | Potency [4] | Potency [5] | Potency [6] | Potency [7]

CC1COC2(c3ccccc3Cl)c3cc(Cl)ccc3NC(=O)CN12 (stereo not drawn)
inactive: outcome [1] | max response [3] 2.64% | outcome [8] | Potency [4] | Potency [5] | Potency [6]

CN1CCC(N(Cc2ccccc2)c2ccccc2)CC1
inactive: outcome [1] | max response [3] -20.5% | outcome [8] | Potency [4] | Potency [5] | Potency [6]

CCC1(c2cnc[nH]2)Cc2ccccc2C1
inactive: max response [2] -12.7% and -2.33% | outcome [3]
